Inconclusive results are not listed. Where a call stands in place of a potency, no number is given. The source made the active and inactive calls. The call rests on the fitted dose curve; in most records, active means well fitted inhibition curve with a large enough effect; inconclusive means small, poorly fitted or top-dose-only effect; inactive means flat fitted curve, though single readings scatter.
Assay: Counterscreen Assay for Enhancers of SMN2 Splice Variant Expression: Modulation of SMN1 Expression
Settings: HEK293 SMN1-luciferase reporter, luminescence, 30-36 h; series mostly up to 22.8 µM
Source text: NIH Chemical Genomics Center [NCGC] NIH Molecular Libraries Probe Production centers Network [MLPCN] MLPCN Grant: R03 MH084179-01 Assay Submitter (PI): Elliot Androphy NCGC Assay Overview: Spinal muscular atrophy (SMA) is caused by insufficient levels of the survival motor neuron protein SMN. The SMN locus on chromosome 5q13 contains two inverted copies of SMN called SMN1 and SMN2 which are 99% identical at the amino acid level. SMN1 is a fully functional protein and SMN2 skips exon 7 90% of the time. Skipping of exon 7 produces non-functional protein product. 10% of the SMN2 protein includes exon 7 and is fully functional. In the SMA disease state, mutations in the SMN1 locus are the cause of the disease state. Because only 10% of SMN2 is of the fully functional form, it is not sufficient to overcome the deficiency produced by the loss of the SMN1 product. A therapy that either increase the amount of SMN2 product made or to increase the inclusion of exon 7 has been proposed for the treatment of SMA. We have designed an assay to identify small molecules that can increase the amount of functional SMN2 product by appending a luciferase reporter gene after the native SMN2 gene, such that inclusion of exon 7 in the expressed product places the luciferase sequence in frame, thus generating functional luciferase enzyme. As a counterscreen for nonspecific modulators of expression, we have run compounds through a similar assay that measures expression of an SMN1-luciferase chimera.
NCGC Assay Protocol Summary: This screen utilizes a luciferase reporter gene assay, combining the promoter with the major portion of the native SMN1 cDNA (exons 1 -7, intron 8 , exon 8 fused to luciferase) stably expressed in HEK293 cells. Compounds that increase luciferase signal presumably enhance expression of the functional SMN1 splice variant. Passaging media contained DMEM w/ glutamax (+phenol red) 10% FCS, 1x pen/strep, 200 ug/ml hygro, 1x sodium pyruvate. Assay media contained DMEM w/ glutamax (-phenol red) 10% FCS, 1x pen strep, 1x pyruvate Sequence, Parameter, Value, Description (1) Cells, 5 uL, 2000 cells/well, 1536 TC treated White solid bottom plate (2) Time, 10-12 hours, 37C 5% CO2 (3) Compound, 23 nl, MLSMR Library (4) Control Compound, 23 nL, Sodium butyrate st 4.5mM (final) conc (5) Time, 30-36 hours, 37C 5% CO2 (6) Reagent, 3 ul, One Glo (TM) from Promega (7) Time, 5-15 minutes, Room temp (8) Detector, Viewlux: luminescent read, 60 second integration, high speed 2x binning Keywords: Spinal muscular atrophy, SMA, SMN2, high throughput screening, MLSMR, MLPCN, NIH Roadmap, qHTS and NCGC

Row | Compound | Potency
1 | FC(F)C(F)(F)C1=CC(c2cccs2)=NCCN1 | inactive
2 | CCCSc1nnc(Sc2nnnn2-c2ccccc2)s1 | 7.08 µM (active)
3 | COc1nc(-c2ccc(Cl)cc2)nnc1C | inactive
4 | Clc1nc(NCc2ccco2)c2[nH]cnc2n1 | inactive
5 | Nc1ccccc1-c1nnn(CC(=O)N2CCCc3ccccc32)n1 | inactive
6 | O=C(Nc1nc(-c2ccc3ccccc3c2)cs1)C1CCN(S(=O)(=O)c2cccs2)CC1 | inactive
7 | COc1ccc(-c2csc(N3CCC(C(N)=O)(N4CCCCC4)CC3)n2)cc1 | inactive
8 | OCCCNc1nc(-c2ccc(Br)cc2)nnc1-c1ccc(Cl)cc1 | inactive
9 | Brc1ccc(-c2nnc(-c3ccccc3)c(N3CCSCC3)n2)cc1 | inactive
10 | CCC1=Nc2ccccc2-c2nnc(SC)nc2O1 | inactive
11 | Nn1c(SCC(=O)NCCC2=CCCCC2)nnc1C1CCCCC1 | inactive
12 | CC(C)Nc1nc(-c2ccccc2)nnc1-c1ccccc1 | inactive
13 | Cc1ccc(-c2nnc(-c3ccccc3)c(-c3ccccc3)n2)cc1 | inactive
14 | Clc1nc(NCC2CCCO2)c2[nH]cnc2n1 (stereo not given) | inactive
15 | NC(=O)C1(N2CCCCC2)CCN(c2nc(-c3ccccc3)cs2)CC1 | inactive
16 | Cn1c(C(=O)NCc2cccs2)cc2oc3ccccc3c21 | 3.16 µM (active)
17 | Fc1ccc(Oc2nc(-c3ccccc3)nnc2C(F)(F)F)cc1 | inactive
18 | O=C(NCCc1cn2ccsc2n1)c1cccs1 | inactive
19 | O=[N+]([O-])c1ccc(-c2nnc(-c3ccccc3)c(N3CCOCC3)n2)cc1 | inactive
20 | CCCCOC(C)n1cc(F)c(=O)[nH]c1=O (stereo not given) | inactive

Row | Compound | Potency
21 | FC(F)(F)c1cccc(Oc2nc(-c3ccccc3)nnc2C(F)(F)F)c1 | inactive
22 | O=C1CCC(C(=O)Nc2cccc3ccccc23)N1 (stereo not given) | inactive
23 | FC(F)(F)c1cccc(-c2nnc(-c3ccccc3)c(N3CCOCC3)n2)c1 | inactive
24 | Clc1ccc(-c2nnc(-c3ccccc3)c(N3CCSCC3)n2)cc1 | inactive
25 | CC1CN(c2nc(-c3ccc(Br)cc3)nnc2-c2ccccc2)CC(C)N1 (stereo not given) | inactive
26 | c1coc(CNc2ncnc3nc[nH]c23)c1 | inactive
27 | Cn1cnc2c(NCc3ccco3)ncnc21 | inactive
28 | O=C(Cc1c(F)cccc1Cl)N1CCN(C(=O)c2ccco2)CC1 | inactive
29 | Clc1ccc(-c2nnc(-c3ccc(Br)cc3)c(N3CCSCC3)n2)cc1 | inactive
30 | O=C(Nc1ccc([N+](=O)[O-])cc1Cl)c1cc(Cl)ccc1O | 0.708 µM (active)
31 | Cc1[nH]c2ccccc2c1-c1nc(-c2ccc(Cl)cc2)nnc1-c1ccccc1 | inactive
32 | CC(C)(C)n1nnnc1C(c1ccc2ncccc2c1)N1CCSCC1 (stereo not given) | inactive
33 | FC(F)(F)c1nnc(-c2ccccc2)nc1Oc1ccccc1 | inactive
34 | Clc1ccc(-c2nnc(-c3ccccc3)nc2-c2c[nH]c3ccccc23)cc1 | inactive
35 | NC(=O)N1c2ccccc2C=Cc2ccccc21 | inactive
36 | COc1ccc(OC)c(-c2csc(N3CCC(c4ccccc4)CC3)n2)c1 | inactive
37 | COc1ccc(-c2csc(N3CCC(c4ccccc4)CC3)n2)cc1 | inactive
38 | O=C(NCc1cccs1)C(=O)NCC1OCCCN1S(=O)(=O)c1ccccc1 (stereo not given) | inactive
39 | Cc1ccc(C2c3c(oc4ccccc4c3=O)C(=O)N2CCCN2CCOCC2)o1 (stereo not given) | inactive
40 | COCCCN1C(=O)C(=O)/C(=C(/O)c2ccc3c(c2)CC(C)O3)C1c1cccnc1 (stereo not given) | inactive
